Among the data in PubChem BioAssay (Tox21) are Potency and outcome values, retold here.

Assay [1] can be described thus: Nuclear factor erythroid 2-related factor 2/antioxidant responsive element (Nrf2/ARE) small molecule agonists: qHTS cell viability counter screen in human keratinocytes (AID 1919968; active means well fitted curve in the direction sought with a large enough effect in the repeat runs; an effect the other way counts as inactive or inconclusive; further: nearly all actives have a fitted effect of over 55% in size). The gist of the method:
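In human HaCaT keratinocytes stably expressing an ARE-driven luciferase, compound exposure lasted 23 h at 37 C under 5% CO2. Viable cells are quantified with a protease-based fluorogenic reagent (CellTiter-Fluor) read 1 h after addition.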
On the technique in general: In qHTS, concentration-response curves come from the screen itself.

A short description of assay [2]: Nuclear factor erythroid 2-related factor 2/antioxidant responsive element (Nrf2/ARE) small molecule agonists: luciferase reporter gene qHTS assay in human keratinocytes (AID 1919969). Further: nearly all actives have a fitted effect of over 35% in size. Further: potency means the concentration at half of the fitted maximal effect. For orientation: Reporter assays use an easily measured gene product as a stand-in for the process of interest.
Assay [3] addresses Gonadotropin-releasing hormone receptor (Homo sapiens) (UniProt P30968). As to the kind of experiment: Human gonadotropin-releasing hormone receptor (GnRHR) small molecule agonists, calcium flux assay in GnRHR-HEK293 cells (AID 1920063). Further: nearly all actives have a fitted effect of over 35% in size. Put shortly: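 Intracellular calcium rise is the read-out: engineered human GnRHR HEK293 cells, dye-loaded, are exposed to DMSO-dissolved compounds and fluorescence at Ex/Em 480/540 is tracked for 3 min.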
(In general: A change in cytosolic calcium serves as a functional read-out for many receptors and channels.)

Assay [4] deals with KiSS-1 receptor (Homo sapiens) (UniProt Q969F8). The assay can be described thus: Human kisspeptin (KISS1R) small molecule agonists, calcium flux assay in KISS1R-HEK293 cells (AID 1920064; active means well fitted curve in the direction sought with a large enough effect in the repeat runs; an effect the other way counts as inactive or inconclusive). Put shortly: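 Concentration-response testing used 15 concentrations in triplicate on human KISS1R-expressing HEK293 cells. Calcium-dependent fluorescence (Ex/Em 480/540) was followed kinetically for 3 min after compound transfer.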

The nature of assay [5]: G protein-coupled receptor (GPCR) small molecule agonists, calcium flux assay: HEK293 wild type cell line counter screen (AID 1920065). The gist of the method: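 Fluorescence intensity signals activation. After overnight (18 h) culture and a 1 h calcium dye load at 37 C, compounds are added by pin tool and the plate read at 480/540 nm for 3 min in 1 s steps.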
Assay [6] can be described thus: p53 small molecule agonists, cell-based qHTS assay with human liver microsomes (AID 1963577).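 Further: p53 response element beta-lactamase reporter cells with liver microsomes plus NADPH.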 The gist of the method: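 Steps: plate p53RE-bla cells, incubate 5 h at 37 C; add compound in DMSO; add microsomes (0.5 mg/mL final) and NADPH (0.5 mg/mL final); incubate 16 h at 37 C; add LiveBLAzer, 2 h RT; read fluorescence.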
A short description of assay [7]: p53 small molecule agonists, cell-based qHTS assay with rat liver microsomes (AID 1963578). Put shortly:
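Metabolic activation is supplied by rat liver microsomes with NADPH (each 0.5 mg/mL final). p53RE-bla cells incubate with compound 16 h at 37 C; reporter activity is measured by LiveBLAzer fluorescence.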

Assay [8] in a line: p53 small molecule agonists, cell-based qHTS assay with rat liver microsomes: qHTS cell viability counter screen (AID 1963580). Further: nearly all actives have a fitted effect of over 45% in size. Put shortly: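 Cytotoxicity counter screen: intracellular ATP measured by CellTiter-Glo luminescence in the same wells as the beta-lactamase reporter read, on HCT-116 p53RE-bla cells exposed 16 h at 37 C to compounds with rat liver microsomes and NADPH, each 0.5 mg/mL final.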

Assay [9] can be described thus: p53 small molecule agonists, cell-based qHTS assay: qHTS cell viability counter screen (AID 1963581). Further: nearly all actives have a fitted effect of over 45% in size. The gist of the method:
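Luminescence from CellTiter-Glo, reflecting ATP content, serves as the cytotoxicity measure; it is taken after the 2 h reporter substrate step in HCT-116 p53RE-bla cells dosed for 16 h at 37 C.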

Assay [10] can be described thus: p53 small molecule agonists, cell-based qHTS assay (AID 1963582; active means well fitted activation curve with a large enough effect in the signal ratio in the repeat runs, not every such curve was filed as active; the % refers to the signal ratio). The gist of the method: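 After plating, p53RE-bla cells sat 5 h in the incubator; compounds or DMSO vehicle were pinned in; a 16 h incubation at 37 C followed; FRET substrate was added and, 2 h later at RT, fluorescence was measured.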
The target of assay [11] is 5-hydroxytryptamine receptor 2A (Homo sapiens) (UniProt P28223). The assay can be described thus: 5-hydroxytryptamine receptor 2A (HTR2A) small molecule antagonists, cell-based qHTS assay (AID 1963586). Further: nearly all actives have a fitted effect of over 45% in size. The gist of the method:
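CHO cells stably expressing human HTR2A were plated for 18 h at 37 C, then loaded with calcium dye for 1 h. Compounds were preincubated 5 min at room temperature before DOI (4 nM solution) was added. Kinetic fluorescence was read for 3 min.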

For assay [12] the target is unchanged. The assay can be described thus: 5-hydroxytryptamine receptor 2A (HTR2A) small molecule agonists, cell-based qHTS assay (AID 1963587). Further: nearly all actives have a fitted effect of over 30% in size. The gist of the method: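 CHO cells stably expressing human HTR2A, plated 18 h, loaded with calcium dye 1 h at 37 C. Agonist mode: compounds added and intracellular calcium fluorescence recorded kinetically for 2 min at 1 sec intervals.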

Assay [13] deals with Muscarinic acetylcholine receptor M1 (Homo sapiens) (UniProt P11229). As to the kind of experiment: Cholinergic receptor muscarinic 1 (CHRM1) small molecule antagonists, cell-based qHTS assay (AID 1963588). Further: nearly all actives have a fitted effect of over 40% in size. Put shortly: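 Compounds were tested at 15 concentrations in three independent runs. Dye-loaded CHRM1-CHO cells were exposed 5 min at room temperature before stimulation by acetylcholine added at 50nM. Intracellular calcium was read kinetically on FDSS for 3 min.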

The target is the same in assay [14]. As to the kind of experiment: Cholinergic receptor muscarinic 1 (CHRM1) small molecule agonists, cell-based qHTS assay (AID 1963589). Further: nearly all actives have a fitted effect of over 35% in size. The gist of the method: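 Fluorescent calcium dye reports M1 activation in stably transfected CHO cells. Compounds, 15 concentrations, added after 1 h dye loading at 37 C; kinetic reading at 1 sec intervals.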
Assay [15] is described as follows: cAMP Responsive Elements (CRE) small molecule agonists, cell-based qHTS assay (AID 1963590). The gist of the method:
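Compound exposure lasted 3 h at 37 C/5% CO2 in CRE-bla HEK 293T cells grown in assay medium with 10% dialyzed FBS and 25 mM HEPES. Reporter signal came from LiveBLAzer B/G FRET substrate, 2 h, room temperature.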

Assay [16] deals with Beta-2 adrenergic receptor (Homo sapiens) (UniProt P07550). As to the kind of experiment: Adrenergic beta2 receptor (ADRB2) small molecule antagonists, cell-based qHTS assay (AID 1963592). Further: series mostly up to about 92 µM; nearly all actives have a fitted effect of over 50% in size. The gist of the method:
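Assay format: CHO-ADRB2 cells, 18-20hr seeding at 37C/5% CO2, then compound plus 1nM isoproterenol agonist mix for 0.5hr RT. Homogeneous time-resolved fluorescence cAMP detection after 1hr, expressed as 665/615 nm ratio.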

The target in assay [17] is D(2) dopamine receptor (Homo sapiens) (UniProt P14416). As to the kind of experiment: Dopamine D2 receptor (DRD2) small molecule agonists, cell-based qHTS assay (AID 1963594). Further: nearly all actives have a fitted effect of over 35% in size. Put shortly:
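HEK293 cells stably expressing human DRD2, pre-treated with PDE inhibitor Ro20-1724 (0.1 mM final) and compound 10 min at room temperature, then stimulated with NKH477 (200nM […]) for 30 min. cAMP read by HTRF (665/620 nm).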

For assay [18] the target is unchanged. As to the kind of experiment: Dopamine D2 receptor (DRD2) small molecule antagonists, cell-based qHTS assay (AID 1963595; active means well fitted inhibition curve with a large enough effect in the signal ratio in the repeat runs, with a control signal flat; the % refers to the signal ratio; further: potency means the concentration at half of the fitted maximal effect). Put shortly:
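Human DRD2 antagonist qHTS measuring cAMP by HTRF. The cells are exposed to compound for 10 min, then to NKH477 (200 nM) and quinpirole (12 nM) for 30 min at RT, with Ro20-1724 (0.1 mM) present throughout.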

Assay [19] in a line: cAMP Responsive Elements (CRE) small molecule antagonists, cell-based qHTS assay (AID 1963591; active means well fitted inhibition curve with a large enough effect in the signal ratio in the repeat runs, not every such curve was filed as active; the % refers to the signal ratio). Put shortly:
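Stimulation used NKH477 at a final 0.25 uM for 3 h in compound-treated CRE-bla HEK293T cells, seeded 18 h beforehand. Reporter activity was measured with LiveBLAzer B/G FRET substrate after 2 h at room temperature.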

Unmarked numbers belong to inactive results. Records with an inconclusive call do not appear. The source made the active and inactive calls. Unless noted, the call rests on the fitted dose curve.

Sequence of KiSS-1 receptor (Homo sapiens) (Q969F8 whole entry, looked up): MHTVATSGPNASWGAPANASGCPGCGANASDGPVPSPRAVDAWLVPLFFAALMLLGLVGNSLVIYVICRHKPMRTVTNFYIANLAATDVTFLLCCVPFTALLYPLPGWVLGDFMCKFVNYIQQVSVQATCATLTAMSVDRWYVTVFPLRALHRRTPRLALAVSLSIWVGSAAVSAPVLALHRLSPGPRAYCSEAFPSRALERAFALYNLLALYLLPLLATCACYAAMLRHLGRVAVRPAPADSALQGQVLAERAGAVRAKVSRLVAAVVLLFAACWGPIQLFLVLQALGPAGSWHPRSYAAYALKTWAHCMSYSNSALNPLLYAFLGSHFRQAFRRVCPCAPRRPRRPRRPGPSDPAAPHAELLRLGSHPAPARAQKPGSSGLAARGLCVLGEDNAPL
Sequence of 5-hydroxytryptamine receptor 2A (Homo sapiens) (P28223 whole entry, looked up): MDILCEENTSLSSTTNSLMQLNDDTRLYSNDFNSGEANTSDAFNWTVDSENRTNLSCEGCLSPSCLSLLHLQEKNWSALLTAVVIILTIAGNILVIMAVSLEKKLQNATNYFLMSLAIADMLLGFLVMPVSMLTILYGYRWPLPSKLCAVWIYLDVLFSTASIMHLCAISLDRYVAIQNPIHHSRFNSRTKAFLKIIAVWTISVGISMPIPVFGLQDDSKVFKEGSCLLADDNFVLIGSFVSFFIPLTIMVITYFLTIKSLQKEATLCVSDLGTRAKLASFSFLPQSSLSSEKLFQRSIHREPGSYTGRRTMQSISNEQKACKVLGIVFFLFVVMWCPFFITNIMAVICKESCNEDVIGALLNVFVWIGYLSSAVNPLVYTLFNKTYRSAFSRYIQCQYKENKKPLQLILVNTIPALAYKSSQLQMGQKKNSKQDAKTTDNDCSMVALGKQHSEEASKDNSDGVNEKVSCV
Sequence of D(2) dopamine receptor (Homo sapiens) (P14416 whole entry, looked up): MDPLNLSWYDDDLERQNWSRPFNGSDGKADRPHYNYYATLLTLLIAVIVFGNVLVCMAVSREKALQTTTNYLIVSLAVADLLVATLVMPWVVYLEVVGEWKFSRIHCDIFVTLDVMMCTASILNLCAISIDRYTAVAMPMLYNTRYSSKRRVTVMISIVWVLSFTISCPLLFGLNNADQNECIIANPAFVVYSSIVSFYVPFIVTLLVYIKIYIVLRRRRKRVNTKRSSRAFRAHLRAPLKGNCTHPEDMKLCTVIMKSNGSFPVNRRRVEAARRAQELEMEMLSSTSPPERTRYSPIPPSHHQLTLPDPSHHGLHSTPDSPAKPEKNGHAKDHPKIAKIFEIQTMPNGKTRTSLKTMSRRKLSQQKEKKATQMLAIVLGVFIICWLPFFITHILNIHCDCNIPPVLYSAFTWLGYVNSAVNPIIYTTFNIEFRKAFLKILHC
Sequence of Beta-2 adrenergic receptor (Homo sapiens) (P07550 whole entry, looked up): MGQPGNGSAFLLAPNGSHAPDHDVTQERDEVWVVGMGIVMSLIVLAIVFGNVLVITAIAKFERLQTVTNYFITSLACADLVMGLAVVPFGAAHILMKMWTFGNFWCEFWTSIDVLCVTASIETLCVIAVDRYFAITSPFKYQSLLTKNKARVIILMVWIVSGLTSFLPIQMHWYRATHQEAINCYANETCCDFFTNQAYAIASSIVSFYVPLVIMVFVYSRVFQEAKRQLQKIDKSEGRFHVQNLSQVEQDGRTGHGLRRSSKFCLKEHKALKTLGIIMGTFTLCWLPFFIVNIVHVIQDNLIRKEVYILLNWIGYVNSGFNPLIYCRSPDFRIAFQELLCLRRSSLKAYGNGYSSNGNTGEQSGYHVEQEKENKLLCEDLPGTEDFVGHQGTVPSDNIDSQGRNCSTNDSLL
Sequence of Gonadotropin-releasing hormone receptor (Homo sapiens) (P30968 whole entry, looked up): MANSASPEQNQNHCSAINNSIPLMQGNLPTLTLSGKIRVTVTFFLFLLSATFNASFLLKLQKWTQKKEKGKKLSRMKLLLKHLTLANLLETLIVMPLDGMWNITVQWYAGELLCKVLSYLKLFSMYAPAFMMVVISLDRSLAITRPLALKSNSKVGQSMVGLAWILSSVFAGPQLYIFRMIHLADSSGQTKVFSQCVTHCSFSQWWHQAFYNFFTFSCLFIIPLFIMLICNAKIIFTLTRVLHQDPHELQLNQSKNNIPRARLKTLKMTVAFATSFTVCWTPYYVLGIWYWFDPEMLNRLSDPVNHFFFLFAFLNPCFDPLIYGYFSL
Sequence of Muscarinic acetylcholine receptor M1 (Homo sapiens) (P11229 whole entry, looked up): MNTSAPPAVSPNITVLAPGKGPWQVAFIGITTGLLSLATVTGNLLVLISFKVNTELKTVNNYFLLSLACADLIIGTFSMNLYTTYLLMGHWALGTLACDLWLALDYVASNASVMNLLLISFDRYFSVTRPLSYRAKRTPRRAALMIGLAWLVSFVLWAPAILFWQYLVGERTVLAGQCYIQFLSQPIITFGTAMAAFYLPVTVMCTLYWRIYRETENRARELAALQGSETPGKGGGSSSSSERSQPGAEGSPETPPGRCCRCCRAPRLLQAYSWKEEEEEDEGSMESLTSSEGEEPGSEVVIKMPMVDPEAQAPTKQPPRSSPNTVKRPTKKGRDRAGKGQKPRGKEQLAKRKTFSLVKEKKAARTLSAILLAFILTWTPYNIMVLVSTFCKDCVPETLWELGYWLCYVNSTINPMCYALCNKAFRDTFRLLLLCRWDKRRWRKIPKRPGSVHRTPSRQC

In the case of `CCCCCCOC(=O)C(C)C`, the Potency result in assay [1], in assay [2], in assay [3], in assay [6], in assay [7] and in assay [8] was “inactive” in each case. The Potency entry in assay [9], in assay [10], in assay [11], in [12], in assay [13] and in [14] was “inactive” in each case. Also, the Potency result in assay [15], in assay [16], in assay [17] and in assay [18] was “inactive” in each case. Moreover, the result in [4] and in assay [5] was inactive.

For `C=CCOc1nc(OCC=C)nc(OCC=C)n1`, the Potency result in assay [1], in assay [2], in assay [3], in assay [6], in [7] and in assay [8] was “inactive” in each case. The Potency result in assay [9], in [10], in assay [11], in [12], in assay [13] and in assay [14] was “inactive” throughout. For the same compound, the Potency result in assay [19], in [16], in [17] and in [18] was “inactive” each time. Further, the result in assay [4] and in [5] was inactive.

Consider `O=C(O)CCC(=O)c1ccc(-c2ccccc2)cc1`, for which the Potency entry in assay [1], in assay [2], in assay [3], in [6], in assay [7] and in [8] was “inactive” throughout. Moreover, the Potency entry in assay [9], in [10], in assay [11], in assay [12], in assay [13] and in assay [14] was “inactive” in each case. Further, the Potency entry in assay [16], in assay [17] and in assay [18] was “inactive” in each case. Besides, the outcome in assay [4] and in [5] was inactive.

Regarding `Cc1nc2ccccn2c(=O)c1CCN1CCC(C(=O)c2ccc(F)cc2)CC1`, the Potency entry in [1], in assay [2], in assay [3], in [6], in [7] and in assay [8] was “inactive” in each case. Besides, the Potency entry in assay [9], in assay [10], in [11], in assay [12], in assay [13] and in assay [14] was “inactive” each time. Besides, the Potency entry in assay [15] and in assay [17] was “inactive” each time. Besides, the outcome in assay [4] and in assay [5] was inactive. Also, in assay [18], the Potency is 0.531 µM (active).

In the case of `COc1cc(OC)nc(NC(=O)NS(=O)(=O)Nc2ccccc2C(=O)N(C)C)n1`, the Potency result in assay [1], in assay [2], in [3], in assay [6], in assay [7] and in assay [8] was “inactive” throughout. Besides, the Potency entry in assay [9], in assay [10], in assay [11], in assay [12], in assay [13] and in assay [14] was “inactive” each time. Moreover, the Potency result in assay [19] and in assay [17] was “inactive” throughout. Also, the result in assay [4] and in assay [5] was inactive.

For the compound `O=[N+]([O-])c1ccc(/C=N\O)o1`, the Potency result in [1], in assay [3], in [6], in [7], in assay [8] and in assay [9] was “inactive” throughout. Further, the Potency result in assay [10], in assay [11], in assay [12], in [13], in [14] and in [15] was “inactive” in each case. Further, the Potency entry in assay [17] and in [18] was “inactive” each time. Also, the Potency in [2] was 23.7 µM (active). The result in assay [4] and in assay [5] was inactive.

For the compound `O=C(O)CC(C(=O)O)S(=O)(=O)O` (stereo not given), the Potency result in assay [1], in assay [2], in assay [3], in [6], in assay [7] and in assay [8] was “inactive” each time. For the same compound, the Potency entry in assay [9], in assay [10], in assay [11], in [12], in [14] and in assay [15] was “inactive” each time. Also, the Potency result in assay [19], in [16] and in assay [18] was “inactive” in each case. The outcome in assay [4] and in assay [5] was inactive.
